# Source: publication PMC7862700, “An all-to-all approach to the identification of sequence-specific readers for epigenetic DNA modifications on cytosine”
# Tests used:
# Assay in all cases: DAPPL (digital affinity profiling via proximity ligation, sequencing); 10 mM Tris-HCl pH 7.5, 50 mM NaCl, 1 mM DTT, 4% glycerol, room temperature, 30 min; GST-TFs on glutathione beads, 16-mer random dsDNA library, 0.1% formaldehyde crosslink after washing; high values mean tight binding
# Settings in all cases: protein: recombinant; tags: N-terminal GST; dsDNA, one strand shown
# FLI1 = target: T1, FLI1 (Homo sapiens, UniProt Q01543 1-452)
# T1 sequence: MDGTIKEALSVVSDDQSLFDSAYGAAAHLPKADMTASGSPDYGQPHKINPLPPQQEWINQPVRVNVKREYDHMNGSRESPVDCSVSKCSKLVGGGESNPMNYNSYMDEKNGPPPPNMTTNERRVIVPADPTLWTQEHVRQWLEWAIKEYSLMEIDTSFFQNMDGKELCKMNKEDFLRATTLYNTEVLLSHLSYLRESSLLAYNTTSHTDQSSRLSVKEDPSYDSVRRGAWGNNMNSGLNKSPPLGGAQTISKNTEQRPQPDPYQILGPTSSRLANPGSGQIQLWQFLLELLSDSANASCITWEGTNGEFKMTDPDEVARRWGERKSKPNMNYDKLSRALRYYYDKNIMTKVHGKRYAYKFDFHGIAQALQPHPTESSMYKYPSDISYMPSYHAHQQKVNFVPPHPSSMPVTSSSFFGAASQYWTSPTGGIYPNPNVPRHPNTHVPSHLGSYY
# Procedure, shortened: (§1)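 Binding signal is defined as a hexamer's read frequency for one factor over its frequency for the tag-only sample. To obtain reads, GST-fused human transcription factors were expressed in yeast, captured on glutathione beads, barcoded with DNA and pooled with that sample. Pools met 200 nmole of a 16-mer random double-stranded DNA library in Tris/NaCl/DTT/glycerol buffer for 30 min at room temperature before washing, 0.1% formaldehyde crosslinking, proximity ligation (BsaI/T4 ligase, 1 h, 37 °C), PCR and Illumina NextSeq500 sequencing.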
# ELK1 = target: T2, ELK1 (Homo sapiens, UniProt P19419 1-428)
# T2 sequence: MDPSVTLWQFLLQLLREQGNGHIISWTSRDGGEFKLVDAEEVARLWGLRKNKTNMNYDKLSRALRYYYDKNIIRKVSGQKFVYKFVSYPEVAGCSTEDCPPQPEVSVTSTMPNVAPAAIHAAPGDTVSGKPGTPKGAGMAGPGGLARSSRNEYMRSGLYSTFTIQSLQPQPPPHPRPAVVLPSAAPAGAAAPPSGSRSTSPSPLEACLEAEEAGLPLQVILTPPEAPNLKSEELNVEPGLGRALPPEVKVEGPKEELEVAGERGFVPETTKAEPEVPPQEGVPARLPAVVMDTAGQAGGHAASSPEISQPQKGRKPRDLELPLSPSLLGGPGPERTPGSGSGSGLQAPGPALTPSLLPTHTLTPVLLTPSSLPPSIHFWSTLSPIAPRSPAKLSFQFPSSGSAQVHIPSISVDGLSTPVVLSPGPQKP
# Procedure, shortened: as §1
# GABPA = target: T3, GABPA (Homo sapiens, UniProt Q06546 1-454)
# T3 sequence: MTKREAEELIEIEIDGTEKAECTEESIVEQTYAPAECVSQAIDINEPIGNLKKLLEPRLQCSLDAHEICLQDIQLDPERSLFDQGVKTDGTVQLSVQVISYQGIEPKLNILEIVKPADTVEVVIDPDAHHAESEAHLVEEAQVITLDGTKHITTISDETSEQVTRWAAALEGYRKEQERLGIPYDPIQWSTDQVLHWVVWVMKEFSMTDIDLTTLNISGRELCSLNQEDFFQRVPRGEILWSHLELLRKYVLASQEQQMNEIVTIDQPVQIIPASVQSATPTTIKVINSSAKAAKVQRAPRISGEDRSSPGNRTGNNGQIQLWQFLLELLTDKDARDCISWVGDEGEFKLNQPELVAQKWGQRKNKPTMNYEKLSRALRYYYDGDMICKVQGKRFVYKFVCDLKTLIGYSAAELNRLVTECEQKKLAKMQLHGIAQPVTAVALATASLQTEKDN
# Procedure, shortened: as §1
# ERG = target: T4, ERG (Homo sapiens, UniProt P11308 1-479)
# T4 sequence: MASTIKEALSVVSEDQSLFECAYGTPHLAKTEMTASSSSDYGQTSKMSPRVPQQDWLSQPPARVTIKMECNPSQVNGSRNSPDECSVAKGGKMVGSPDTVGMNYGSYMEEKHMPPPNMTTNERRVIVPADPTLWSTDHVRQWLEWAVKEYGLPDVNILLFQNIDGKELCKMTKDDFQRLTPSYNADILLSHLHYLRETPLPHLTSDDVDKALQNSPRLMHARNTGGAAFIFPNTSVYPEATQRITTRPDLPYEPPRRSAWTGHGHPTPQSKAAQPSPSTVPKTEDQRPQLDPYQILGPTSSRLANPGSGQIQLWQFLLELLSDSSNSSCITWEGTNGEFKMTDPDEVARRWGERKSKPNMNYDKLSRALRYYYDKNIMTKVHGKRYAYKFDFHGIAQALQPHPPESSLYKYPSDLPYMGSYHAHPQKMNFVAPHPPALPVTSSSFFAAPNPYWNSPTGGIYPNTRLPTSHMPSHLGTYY
# Procedure, shortened: as §1
# ELF1 = ELF1 (Homo sapiens, UniProt P32519 1-619)
# ELF1, sequence (P32519 whole entry): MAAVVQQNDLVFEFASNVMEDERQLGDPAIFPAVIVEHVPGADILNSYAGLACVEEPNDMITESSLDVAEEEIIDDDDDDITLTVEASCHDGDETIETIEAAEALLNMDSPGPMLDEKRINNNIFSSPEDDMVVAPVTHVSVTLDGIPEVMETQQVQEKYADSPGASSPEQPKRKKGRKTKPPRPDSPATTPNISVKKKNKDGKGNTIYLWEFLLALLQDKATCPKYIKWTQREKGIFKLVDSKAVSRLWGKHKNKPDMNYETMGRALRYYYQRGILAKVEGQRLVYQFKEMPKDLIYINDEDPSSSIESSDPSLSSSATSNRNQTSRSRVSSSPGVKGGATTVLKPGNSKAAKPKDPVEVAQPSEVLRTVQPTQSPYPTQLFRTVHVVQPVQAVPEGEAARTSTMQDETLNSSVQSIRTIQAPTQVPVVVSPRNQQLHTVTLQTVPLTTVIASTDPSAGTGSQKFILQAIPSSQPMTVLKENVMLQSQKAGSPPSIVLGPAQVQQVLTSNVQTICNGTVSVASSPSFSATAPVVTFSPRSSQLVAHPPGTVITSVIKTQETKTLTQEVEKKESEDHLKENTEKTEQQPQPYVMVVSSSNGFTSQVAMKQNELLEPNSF
# Procedure, shortened: as §1
# EHF = target: T5, EHF (Homo sapiens, UniProt Q9NZC4 1-300)
# T5 sequence: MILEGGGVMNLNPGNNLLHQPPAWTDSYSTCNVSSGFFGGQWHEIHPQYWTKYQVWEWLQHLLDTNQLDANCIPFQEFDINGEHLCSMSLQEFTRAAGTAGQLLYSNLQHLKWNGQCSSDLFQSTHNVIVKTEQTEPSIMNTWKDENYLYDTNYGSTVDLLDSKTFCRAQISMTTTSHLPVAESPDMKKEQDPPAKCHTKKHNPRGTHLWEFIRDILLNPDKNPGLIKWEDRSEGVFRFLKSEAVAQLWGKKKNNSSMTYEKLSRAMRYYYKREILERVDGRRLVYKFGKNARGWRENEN
# Procedure, shortened: as §1
# SPI1 = SPI1 (Homo sapiens, UniProt P17947 1-270)
# Procedure, shortened: as §1
# ELK3 = target: T6, ELK3 (Homo sapiens, UniProt P41970 1-407)
# T6 sequence: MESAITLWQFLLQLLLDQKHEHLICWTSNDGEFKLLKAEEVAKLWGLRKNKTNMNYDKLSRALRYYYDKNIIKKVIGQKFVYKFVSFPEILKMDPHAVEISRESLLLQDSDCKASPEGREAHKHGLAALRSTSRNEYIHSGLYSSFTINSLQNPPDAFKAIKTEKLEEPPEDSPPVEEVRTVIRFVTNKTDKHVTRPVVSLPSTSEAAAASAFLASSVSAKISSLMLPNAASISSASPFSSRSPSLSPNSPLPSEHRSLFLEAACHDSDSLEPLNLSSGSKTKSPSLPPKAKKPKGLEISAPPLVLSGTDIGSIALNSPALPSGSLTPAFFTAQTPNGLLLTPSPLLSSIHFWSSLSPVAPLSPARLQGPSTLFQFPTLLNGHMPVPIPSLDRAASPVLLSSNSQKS
# Procedure, shortened: as §1
# ETV5 = ETV5 (Homo sapiens, UniProt P41161 1-510)
# ETV5, sequence (P41161 whole entry): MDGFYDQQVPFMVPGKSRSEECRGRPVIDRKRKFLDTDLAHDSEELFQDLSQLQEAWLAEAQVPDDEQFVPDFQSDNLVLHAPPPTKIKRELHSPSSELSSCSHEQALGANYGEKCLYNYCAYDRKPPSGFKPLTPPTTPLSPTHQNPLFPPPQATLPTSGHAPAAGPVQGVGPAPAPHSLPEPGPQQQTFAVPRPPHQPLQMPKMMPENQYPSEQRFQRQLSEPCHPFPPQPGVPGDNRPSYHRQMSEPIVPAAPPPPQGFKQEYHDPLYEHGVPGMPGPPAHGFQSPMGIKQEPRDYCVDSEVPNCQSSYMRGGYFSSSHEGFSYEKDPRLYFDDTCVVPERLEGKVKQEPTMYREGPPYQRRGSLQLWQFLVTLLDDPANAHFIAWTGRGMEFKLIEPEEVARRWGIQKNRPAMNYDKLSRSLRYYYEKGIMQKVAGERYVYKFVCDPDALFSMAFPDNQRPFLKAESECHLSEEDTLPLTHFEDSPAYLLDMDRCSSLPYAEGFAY
# Procedure, shortened: as §1
sequence,measurement,setting,value
CACATG,binding signal,FLI1,"1.18 fold enrichment (6-mer frequency, TF over GST control)"
same,binding signal,ELK1,"1.1 fold enrichment (6-mer frequency, TF over GST control)"
same,binding signal,GABPA,"1.07 fold enrichment (6-mer frequency, TF over GST control)"
same,binding signal,ERG,"1.07 fold enrichment (6-mer frequency, TF over GST control)"
same,binding signal,ELF1,"1.16 fold enrichment (6-mer frequency, TF over GST control)"
same,binding signal,EHF,"1.16 fold enrichment (6-mer frequency, TF over GST control)"
same,binding signal,SPI1,"1.11 fold enrichment (6-mer frequency, TF over GST control)"
same,binding signal,ELK3,"1.14 fold enrichment (6-mer frequency, TF over GST control)"
same,binding signal,ETV5,"1.1 fold enrichment (6-mer frequency, TF over GST control)"
